{"source": "the supplement of paper PMC12636033", "note": "± gives the standard deviation of the averaged measurements. In all, about 33,000 sequences were measured (“E-score (rank enrichment, -0.5 to 0.5)”: median about -0.0075, highest 2% from about 0.23 on). The sample holds the highest values, similar sequences and a random draw of the others, so the mix is not that of the screen.", "data": [{"tested_on": "WT Max(13-93) synthetic (M65Nle)", "experiment": "PBM 8-mer E-score (E-score (rank enrichment, -0.5 to 0.5)); higher = stronger preferential binding", "protocol": "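Protein binding microarray (universal PBM chip covering all 10-mers in fixed probe flanks) with chemically synthesized human Max(13-93) bHLH-LZ analogs (not full-length Max) bearing noncanonical residues (hArg, Tha, Aib, Nle at 65) and aromatic Cys staples. Read-out per 8-mer (and its reverse complement): E-score (rank-based enrichment, -0.5 to 0.5) and Z-score of median probe intensity.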", "values": [{"sequence": "CGCGAGAA", "PBM 8-mer E-score": "-0.0592 ± 0.072"}, {"sequence": "ATCATATA", "PBM 8-mer E-score": "0.204 ± 0.012"}, {"sequence": "TGTAAGAA", "PBM 8-mer E-score": "0.12121 ± 1.4e-05"}, {"sequence": "CAAAGTAA", "PBM 8-mer E-score": "0.0802 ± 0.022"}, {"sequence": "AACCGCAT", "PBM 8-mer E-score": "-0.102 ± 0.13"}, {"sequence": "CGATATAC", "PBM 8-mer E-score": "0.0759 ± 0.16"}, {"sequence": "GAGGATGC", "PBM 8-mer E-score": "-0.0499 ± 0.029"}, {"sequence": "AATGACAG", "PBM 8-mer E-score": "0.103 ± 0.13"}, {"sequence": "CTTTTTCA", "PBM 8-mer E-score": "0.144 ± 0.055"}, {"sequence": "AATGAACG", "PBM 8-mer E-score": "0.163 ± 0.04"}, {"sequence": "AGTGGAAA", "PBM 8-mer E-score": "0.164 ± 0.094"}, {"sequence": "ATTAATGC", "PBM 8-mer E-score": "0.0772 ± 0.086"}, {"sequence": "CGTTATAA", "PBM 8-mer E-score": "0.0918 ± 0.12"}, {"sequence": "ATTCAACA", "PBM 8-mer E-score": "0.131 ± 0.1"}, {"sequence": "CTAAATTA", "PBM 8-mer E-score": "0.0753 ± 0.031"}, {"sequence": "AAACTACC", "PBM 8-mer E-score": "0.0484 ± 0.067"}, {"sequence": "CATGCTGG", "PBM 8-mer E-score": "0.314 ± 0.04"}, {"sequence": "ATGGTAAC", "PBM 8-mer E-score": "0.159 ± 0.045"}, {"sequence": "GACATGTC", "PBM 8-mer E-score": "0.163 ± 0.042"}, {"sequence": "ATTTCGTG", "PBM 8-mer E-score": "0.0519 ± 0.051"}, {"sequence": "ACTAATAA", "PBM 8-mer E-score": "0.182 ± 0.058"}, {"sequence": "ACATGTCC", "PBM 8-mer E-score": "0.212 ± 0.03"}, {"sequence": "CAAGCATA", "PBM 8-mer E-score": "0.104 ± 0.034"}, {"sequence": "AGCACAAT", "PBM 8-mer E-score": "0.0982 ± 0.029"}, {"sequence": "ACATGTGA", "PBM 8-mer E-score": "0.389 ± 0.00049"}, {"sequence": "AAATGTAA", "PBM 8-mer E-score": "0.0766 ± 0.017"}, {"sequence": "AACGTAAA", "PBM 8-mer E-score": "0.198 ± 0.065"}, {"sequence": "CCAGCAAC", "PBM 8-mer E-score": "-0.121 ± 0.011"}, {"sequence": "GCATGCGC", "PBM 8-mer E-score": "0.251 ± 0.056"}, {"sequence": "GGAAGCAC", "PBM 8-mer E-score": "0.0303 ± 0.0034"}, {"sequence": "TGTATTAA", "PBM 8-mer E-score": "0.173 ± 0.026"}, {"sequence": "ACATGGTG", "PBM 8-mer E-score": "0.233 ± 0.045"}, {"sequence": "CCTAAGGA", "PBM 8-mer E-score": "0.089 ± 0.0031"}, {"sequence": "CTTACAAC", "PBM 8-mer E-score": "-0.0407 ± 0.16"}, {"sequence": "ACATCTCA", "PBM 8-mer E-score": "0.146 ± 0.089"}, {"sequence": "CCATGTTC", "PBM 8-mer E-score": "-0.00628 ± 0.14"}, {"sequence": "GTGAATCA", "PBM 8-mer E-score": "-0.115 ± 0.022"}, {"sequence": "CAAACATA", "PBM 8-mer E-score": "0.143 ± 0.12"}, {"sequence": "AACAGATT", "PBM 8-mer E-score": "-0.0422 ± 0.079"}, {"sequence": "CGTGTAAG", "PBM 8-mer E-score": "0.113 ± 0.075"}, {"sequence": "CTATATAA", "PBM 8-mer E-score": "0.0196 ± 0.063"}, {"sequence": "ACCTATTG", "PBM 8-mer E-score": "0.157 ± 0.01"}, {"sequence": "ATGTAACG", "PBM 8-mer E-score": "0.0739 ± 0.012"}, {"sequence": "GTGGAGTA", "PBM 8-mer E-score": "-0.0124 ± 0.029"}, {"sequence": "TGTCTAAA", "PBM 8-mer E-score": "0.127 ± 0.015"}, {"sequence": "AATACCAT", "PBM 8-mer E-score": "0.239 ± 0.0086"}, {"sequence": "ATAGCGAG", "PBM 8-mer E-score": "-0.0262 ± 0.05"}, {"sequence": "ACATCCGA", "PBM 8-mer E-score": "-0.16 ± 0.072"}, {"sequence": "AGAAACTC", "PBM 8-mer E-score": "-0.0484 ± 0.078"}, {"sequence": "AGCACGTA", "PBM 8-mer E-score": "-0.0146 ± 0.12"}, {"sequence": "CCATGGGG", "PBM 8-mer E-score": "-0.138 ± 0.011"}, {"sequence": "CCACGTGA", "PBM 8-mer E-score": "0.4829 ± 0.002"}, {"sequence": "AATAGGTA", "PBM 8-mer E-score": "0.195 ± 0.0039"}, {"sequence": "ACCTAGCT", "PBM 8-mer E-score": "-0.036 ± 0.038"}, {"sequence": "CGATATAA", "PBM 8-mer E-score": "0.281 ± 0.046"}, {"sequence": "CTATTACC", "PBM 8-mer E-score": "-0.0563 ± 0.029"}, {"sequence": "CAACCCTA", "PBM 8-mer E-score": "0.00074 ± 0.036"}, {"sequence": "TATGACAA", "PBM 8-mer E-score": "0.22 ± 0.013"}, {"sequence": "ATAATTAT", "PBM 8-mer E-score": "0.239 ± 0.0049"}, {"sequence": "CAGACATC", "PBM 8-mer E-score": "-0.0722 ± 0.089"}, {"sequence": "ATCTAATG", "PBM 8-mer E-score": "-0.0696 ± 0.071"}, {"sequence": "CACGACCC", "PBM 8-mer E-score": "-0.0381 ± 0.027"}, {"sequence": "ATAAAGCA", "PBM 8-mer E-score": "0.264 ± 0.046"}, {"sequence": "CGTGCCGC", "PBM 8-mer E-score": "0.0425 ± 0.15"}, {"sequence": "CTATTACA", "PBM 8-mer E-score": "0.14 ± 0.048"}, {"sequence": "GATGACAC", "PBM 8-mer E-score": "0.0335 ± 0.0041"}, {"sequence": "ATATACAG", "PBM 8-mer E-score": "0.234 ± 0.0072"}, {"sequence": "AGACCTCA", "PBM 8-mer E-score": "-0.0265 ± 0.028"}, {"sequence": "ATATGGTA", "PBM 8-mer E-score": "0.241 ± 0.069"}, {"sequence": "CACGAGGC", "PBM 8-mer E-score": "0.252 ± 0.079"}, {"sequence": "CATAATCA", "PBM 8-mer E-score": "0.101 ± 0.028"}, {"sequence": "ATAGAGAT", "PBM 8-mer E-score": "0.0666 ± 0.018"}, {"sequence": "ACGGGCTC", "PBM 8-mer E-score": "-0.297 ± 0.085"}, {"sequence": "AGACAACC", "PBM 8-mer E-score": "0.0303 ± 0.033"}, {"sequence": "ATCACATC", "PBM 8-mer E-score": "0.065 ± 0.073"}, {"sequence": "ATGCCCGC", "PBM 8-mer E-score": "0.00379 ± 0.056"}, {"sequence": "AATGCAAA", "PBM 8-mer E-score": "0.143 ± 0.091"}, {"sequence": "ACACACGA", "PBM 8-mer E-score": "0.252 ± 0.021"}, {"sequence": "ACCACGCA", "PBM 8-mer E-score": "0.104 ± 0.042"}, {"sequence": "AAACAAAG", "PBM 8-mer E-score": "0.114 ± 0.032"}, {"sequence": "GTATGTAA", "PBM 8-mer E-score": "0.288 ± 0.0084"}, {"sequence": "CCGAGCGG", "PBM 8-mer E-score": "-0.0233 ± 0.11"}, {"sequence": "CCATACAG", "PBM 8-mer E-score": "-0.026 ± 0.18"}, {"sequence": "GAATGACA", "PBM 8-mer E-score": "0.0853 ± 0.076"}, {"sequence": "AAACATGT", "PBM 8-mer E-score": "0.315 ± 0.018"}, {"sequence": "CACACATA", "PBM 8-mer E-score": "0.0464 ± 0.029"}, {"sequence": "AGCCGCTC", "PBM 8-mer E-score": "-0.0773 ± 0.005"}]}]}
